ELG1 DNA repair – qHTS screen for small molecules that inhibit ELG1-dependent DNA repair in human embryonic kidney (HEK293T) cells expressing luciferase-tagged ELG1. HEK293T ELG1-luciferase reporter, luminescence, 16 h; DNA damage induced by 5-fluorouridine. Potency, µM (doses to about 46.1 µM), for inactives: at the highest dose activity change, negative = inhibition, hits mostly inhibitors. 2.3% of 330,000 active. AID 504467, 2011; further: on the % scale 0 is the no-effect control and ±100 the full control effect; nearly all actives have a fitted effect of over 55% in size
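HEK293T cells expressing luciferase-tagged ELG1 (2,000/well) received 5-Fluorouridine plus compound or DMSO for 16 hr at 37 °C. Luciferase was read by ONE-Glo luminescence after 30 min at room temperature.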
ELG1 genotoxic – qHTS screen for small molecules that induce genotoxicity in human embryonic kidney (HEK293T) cells expressing luciferase-tagged ELG1; HEK293T ELG1-luciferase reporter, luminescence, 16 h; Potency, µM (series often up to 46 µM), for inactives: at the highest dose activity change, positive = activation, usual class: activators; 1.3% of 330,000 active; further: % of control where 0% means no effect; nearly all actives have a fitted effect of over 60% in size
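16 hr compound incubation (37 °C, 5% CO2) of HEK293T cells carrying luciferase-tagged ELG1; luciferase then measured by ONE-Glo luminescence after 30 min at RT.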
FLuc counter – qHTS profiling assay for firefly luciferase inhibitor/activator using purifed enzyme and Km concentrations of substrates (counterscreen for miR-21 project); Luciferin 4-monooxygenase (Photinus pyralis), P08659; purified FLuc, Km substrates, luminescence inhibition; Potency, µM (top dose mostly 57.5 µM), without a hit: at the top dose activity change, negative = inhibition, most hits filed as inhibitors; 6.9% of 360,000 active; AID 588342, 2011;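 further: plate controls were vehicle for no effect and reference inhibitor for full effect; nearly all actives have a fitted effect of over 55% in size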
Target sequence (P08659 whole entry, looked up): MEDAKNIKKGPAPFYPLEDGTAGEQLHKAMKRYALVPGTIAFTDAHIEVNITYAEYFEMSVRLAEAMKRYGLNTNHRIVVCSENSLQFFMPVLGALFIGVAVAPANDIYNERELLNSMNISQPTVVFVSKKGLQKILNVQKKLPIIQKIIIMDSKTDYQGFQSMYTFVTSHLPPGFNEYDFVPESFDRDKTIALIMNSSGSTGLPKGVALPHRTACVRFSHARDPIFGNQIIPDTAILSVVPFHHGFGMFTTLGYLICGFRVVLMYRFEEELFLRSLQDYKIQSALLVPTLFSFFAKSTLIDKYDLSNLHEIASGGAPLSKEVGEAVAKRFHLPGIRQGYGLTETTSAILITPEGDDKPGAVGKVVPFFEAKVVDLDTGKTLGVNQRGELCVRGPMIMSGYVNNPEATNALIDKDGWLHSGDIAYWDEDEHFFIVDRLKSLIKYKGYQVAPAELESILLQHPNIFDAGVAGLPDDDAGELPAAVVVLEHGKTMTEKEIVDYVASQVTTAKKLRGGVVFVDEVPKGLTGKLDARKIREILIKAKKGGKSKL
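Biochemical qHTS of compounds, final roughly 60 µM downward over six points, against 10 nM purified firefly luciferase using Km concentrations of substrates (10 uM D-luciferin, 10 uM ATP) in Tris acetate pH 7.5 buffer; luminescence output.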
NPC1 prom act – qHTS Assay for NPC1 Promoter Activators; Huh7 NPC1 promoter luciferase reporter, 24 h; Potency, µM (doses to about 9.22 µM), inactives show top-dose activation, hits mostly activators; 2.4% of 320,000 active; AID 485313, 2010; further: % of control where 0% means no effect; nearly all actives have a fitted effect of over 60% in size
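Stably transfected Huh7 (NPC1 promoter→luciferase), 1500 cells/well in Opti-MEM + 10% FBS, 2 h settle, then compound 24 h at 37 °C. Luminescence after 10 min with Amplite reagent.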
Rab9 promoter act – qHTS Assay for Rab9 Promoter Activators | Huh7 Rab9 promoter-luciferase reporter, luminescence, 24 h | Potency, µM (series often up to 9.22 µM), for the others: at the top dose activation, negative = inhibition, hits mostly activators | 2.8% of 320,000 active; further: % of control where 0% means no effect; nearly all actives have a fitted effect of over 60% in size
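Luminescence from Amplite-detected luciferase (10 minutes, ambient) reports Rab9 promoter activation. Before that, stable Rab9-luciferase Huh7 cells (1500/well, reduced-serum OP-MEM I plus 10% FBS) were exposed to compound for 24 hours at 37C.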
SMN2 splice up – qHTS Assay for Enhancers of SMN2 Splice Variant Expression; 2.8% of 210,000 active; Potency, µM (series often up to 46.1 µM), for inactives: at the top dose activity change, positive = activation, hits mostly activators; HEK293 SMN2-luciferase splicing reporter, luminescence, 30-36 h; further: % of control where 0% means no effect; nearly all actives have a fitted effect of over 55% in size
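qHTS luciferase splicing reporter: luminescence rises when SMN2 exon 7 is included in transfected HEK293 cells. Compound exposure lasted 30-36 h at 37C, with 4.5 mM final sodium butyrate as control, followed by a ONE-Glo read.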
Active calls of the source: *; ? = inconclusive; . = not tested or not shown; [ ] = another dose, or the depositor's remark. A selection: hits, their analogues and other compounds. The true share with any hit is near 9.3%. The call rests on the fitted dose curve; in most records, active means well fitted curve in the direction sought with a large enough effect; inconclusive means small, poorly fitted or top-dose-only effect, or another doubt; inactive means no such curve, though single readings can be large; an effect the other way counts as inactive or inconclusive. Potency means the concentration at half of the fitted maximal effect.

SMILES	ELG1 DNA repair	ELG1 genotoxic	FLuc counter	NPC1 prom act	Rab9 promoter act	SMN2 splice up
Cc1ccc(CNC(=O)CCNS(=O)(=O)c2ccc3c(c2)CCCC(=O)N3)cc1	.	.	-9.6%	.	.	.
COc1ccc(/C=C2\CCn3c2nc2ccccc2c3=O)cc1OC	?	?	8.49µM*	3.55µM*	2.51µM*	.
Cc1ccc2cccc(OCC(=O)c3cc(C)n(Cc4ccco4)c3C)c2n1	2.1%	-5.1%	?	18.0%	20.9%	-12.0%
COc1ccc(NC(=O)c2ccc(Br)c(S(=O)(=O)N3CCOCC3)c2)cc1	?	-15.8%	-1.4%	0.5%	-12.9%	.
CCCCNc1c(-c2ccc(SC(C)CC)c(OC)c2)nc2ccc(C)cn12 (centres undefined)	5.3%	-6.2%	8.49µM*	-0.4%	-1.2%	.
Clc1ccc2[nH]c(-c3ccccc3)cc2c1	?	?	10.7µM*	3.16µM*	2.51µM*	?
COCC(=O)N(C)c1nnc(-c2ccccn2)s1	?	20.6µM*	?	10.4%	8.5%	20µM*
Cc1ccn2c(Nc3ccc4c(c3)OCCO4)c(-c3ccc(Cl)s3)nc2c1	.	.	6.01µM*	.	.	20.7%
CSc1cccc(NC(=O)c2[nH]c(C)c(C(C)=O)c2C)c1	?	23.1µM*	16.9µM*	?	?	.
CCN1CCN(c2oc(-c3ccc(COc4ccc(OC)cc4)o3)nc2C#N)CC1	.	.	-1.7%	.	.	.
C1=C(CCNc2ncnc3c2[nH]c2ccccc23)CCCC1	18.0%	5.8%	19µM*	-28.3%	-33.4%	-42.9%
COc1ccc(-c2nc(SCC(=O)NC3CCCCC3)n[nH]2)cc1	?	-4.0%	15.1µM*	-10.0%	-2.8%	.
CCCc1nnc(NC(=O)c2cc(=O)c3ccccc3o2)s1	.	.	?	.	.	3.4%
CCn1cc(C(=O)NCc2ccco2)c(=O)c2cc(S(=O)(=O)N3CC(C)CC(C)C3)ccc21 (centres undefined)	2.91µM*	-8.1%	-2.9%	-5.3%	0.0%	-46.8%
CC(C)c1ccc(NC(=O)CSC2=Nc3ccccc3C3=NC(CC(=O)NCc4cccs4)C(=O)N23)cc1 (centres undefined)	.	.	-8.5%	.	.	.
C=CCN1C(=NC(=O)COc2ccc(Cl)cc2)SC2CS(=O)(=O)CC21 (centres undefined)	1.7%	-3.3%	1.9%	-3.2%	0.5%	.
Fc1ccc(Nc2nc(N3CCOCC3)nc(N3CCOCC3)n2)cc1Cl	?	10.8%	0.1%	-6.7%	-3.5%	.
COc1cc(C2C(=O)c3ccccc3C2=O)ccc1O	?	7.7%	23.9µM*	-0.2%	-0.1%	.
CCOc1ccc(OCc2ccc(C(=O)OCc3ccccn3)o2)cc1	?	0.2%	?	?	0.891µM*	8.91µM*
CCc1nc(SCC(=O)Nc2nnc(CC)s2)c2c(=O)n(C)c(=O)n(C)c2n1	16.4µM*	-9.3%	2.8%	-4.1%	-10.1%	.
Cc1ccc2nc(NCc3ccccc3)[nH]c2c1	?	11.2µM*	9.53µM*	21.9%	?	8.91µM*
CC(C)C(=O)Nc1cccc(-c2cn3ccsc3n2)c1	22.7%	?	15.1µM*	13.3%	28.9%	22.7%
CCc1ccc(NC(=S)N2CCCC(C(F)(F)F)C2)cc1 (centres undefined)	?	4.2%	15.1µM*	1.4%	2.2%	-12.1%
NC(=O)N/N=C/c1ccc(N2CCOCC2)s1	-11.9%	7.8%	?	0.4%	2.0%	10.3%
Cn1c(=O)c2c(n3ncnc13)NC(=O)CC2c1cccc(F)c1 (centres undefined)	.	.	7.4%	.	.	-3.0%
SMILES	ELG1 DNA repair	ELG1 genotoxic	FLuc counter	NPC1 prom act	Rab9 promoter act	SMN2 splice up
Cc1ccc(-n2ncc3c(N4CCN(c5ccc(F)cc5)CC4)ncnc32)cc1	.	.	-0.4%	.	.	.
O=C(Cn1c(=O)n(Cc2ccc(F)cc2)c(=O)c2sc3ccccc3c21)NCc1ccccc1	.	.	1.8%	.	.	0.2%
CC(=O)c1c(C)[nH]c(C(=O)OCC(=O)Nc2ccc3c(c2)OCCO3)c1C	14.6µM*	-3.1%	.	.	.	.
Cc1cccc(NC(=O)CSc2nc(C)nc3c2c(=O)n(C)c(=O)n3C)c1	-9.3%	15.7%	8.1%	-1.3%	-7.3%	-18.7%
COc1cccc(C(=O)Nc2cc(Cl)c(O)c(Cl)c2)c1	?	7.9%	15.1µM*	?	11.6%	.
CCOC(=O)C1CCN(C(=O)CC2(CC(=O)O)CCCC2)CC1	-2.4%	2.4%	-2.0%	-3.6%	2.5%	.
C/C(=N\NC(=O)c1nn(C)cc1Br)c1ccncc1	14.0%	-1.8%	-23.3%	9.0%	16.6%	6.9%
COc1ccc(OC)c(NC(=O)CCNC(=O)c2ccco2)c1	-4.0%	-3.3%	2.9%	0.1%	6.4%	.
Cc1noc(C)c1NC(=O)N(C)C[C@@H]1Oc2ccc(NS(=O)(=O)c3c(C)noc3C)cc2C(=O)N([C@H](C)CO)C[C@H]1C	24.4%	4.3%	.	.	.	.
CC(NC(=O)CCCCCCN1C(=O)c2ccccc2C1=O)c1ccc2c(c1)CCCC2 (centres undefined)	23.1µM*	-3.7%	-0.4%	-2.0%	-8.8%	-33.1%
COc1ccc(/C=C2\SC(=O)N(CCNC(=O)CCS(=O)(=O)c3ccc(C)cc3)C2=O)cc1	?	?	9.53µM*	?	2.82µM*	15.8µM*
Cc1cc(-c2cccs2)n[nH]1	3.9%	1.4%	2.9%[2.3 µM]	1.6%	3.3%	17.8%
CCC1CCc2c(sc(NC(=O)c3cnccn3)c2C(N)=O)C1 (centres undefined)	?	15.0%	2.39µM*	25.7%	25.3%	.
CCN(CC)S(=O)(=O)c1ccc(N2CCc3cc(OC)c(OC)cc3C2)nc1	-10.1%	-5.0%	-2.4%	-5.4%	-0.1%	.
COc1ccc(/C=C2\SC(=NCc3ccccc3)N(Cc3ccccc3)C2=O)cc1OC	13µM*	3.2%	-1.3%	-0.5%	-4.3%	-12.0%
CC1(C)C=C(c2ccc(C(=O)O)s2)CC(C)(C)N1	0.5%	0.6%	-0.7%	1.4%	-1.9%	0.4%
Cc1cc(-c2ccccc2)c2c(n1)sc1c(O)cc(=O)[nH]c12	6.4%	0.3%	-0.9%	-1.4%	5.6%	.
CCCCCCCCCn1ccc(=N)cc1	0.411µM*	-16.6%	-0.8%	-37.3%	-42.0%	.
